High-throughput results deposited in PubChem by several laboratories.
This is a sample that favours compounds with a hit; in the whole collection about 3.1% have one here.
S1P3 antagonist: S1P3 (human) receptor antagonism | Q99500 | CHO S1P3 NFAT-BLA reporter, FRET fluorescence, antagonist mode | actives 0.27% (n = 170,000) | inhibition, % at 4.98 µM;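 active means inhibition above the plate cutoff, the mean inhibition of test wells on that plate plus 3 SD, cut at about 28% in these data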;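 further: cells challenged with S1P at its EC80 of 0.8 µM; blue over green emission ratio from cleaved BLA substrate after 4 h stimulation; 0% = S1P-stimulated wells and 100% = unstimulated DMSO-only wells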
Target sequence (Q99500 whole entry, looked up): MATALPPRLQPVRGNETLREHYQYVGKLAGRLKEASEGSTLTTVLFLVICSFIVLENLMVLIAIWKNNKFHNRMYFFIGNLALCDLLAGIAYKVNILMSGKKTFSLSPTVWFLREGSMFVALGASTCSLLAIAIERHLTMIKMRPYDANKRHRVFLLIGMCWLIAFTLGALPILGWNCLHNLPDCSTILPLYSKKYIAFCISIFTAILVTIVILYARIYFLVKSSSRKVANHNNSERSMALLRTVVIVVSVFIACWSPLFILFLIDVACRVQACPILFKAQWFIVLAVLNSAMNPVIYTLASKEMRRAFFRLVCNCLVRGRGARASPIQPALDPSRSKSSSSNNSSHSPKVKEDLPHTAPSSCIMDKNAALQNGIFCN
EP2 antag: EP2 receptor (human) inhibition; inhibition, % at 25 µM; C6 glioma cells expressing human EP2, cAMP TR-FRET; cells stimulated with saturating PGE2; AID 1422; P43116; actives 0.52% (n = 260,000);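 active means percent inhibition above 40 after rounding to a whole number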;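 further: rat C6 glioma host cells with rolipram phosphodiesterase inhibitor present; the protocol text gives 20 µM as final concentration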
Target sequence (P43116 whole entry, looked up): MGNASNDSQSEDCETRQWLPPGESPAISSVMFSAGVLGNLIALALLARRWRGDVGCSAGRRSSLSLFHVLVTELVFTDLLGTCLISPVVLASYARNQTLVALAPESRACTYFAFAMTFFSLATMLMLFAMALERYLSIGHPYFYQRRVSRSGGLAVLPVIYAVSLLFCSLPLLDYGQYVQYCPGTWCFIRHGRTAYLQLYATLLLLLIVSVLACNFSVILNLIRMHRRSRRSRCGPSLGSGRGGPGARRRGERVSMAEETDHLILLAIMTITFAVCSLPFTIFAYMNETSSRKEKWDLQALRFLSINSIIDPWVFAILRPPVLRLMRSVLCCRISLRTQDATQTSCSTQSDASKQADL
EP2 mod: modulators of human EP2 prostaglandin E2 receptor. actives 0.83% (n = 260,000). AID 940. induction, % at 25 µM. P43116. EP2-expressing cells, cAMP HTRF FRET, PGE2 co-stimulation;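 active means compounds whose cAMP rise, as percent of the full-agonist control response, exceeds 60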;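 further: rat C6 glioma line stably carrying human EP2 under a CMV promoter; the protocol text gives 20 µM as final concentration; 100% = response of wells given 1 µM PGE2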
Cl transport mod: modulates chloride dependent transport by human KCC2; Q9H2X9; KCC2 cells, thallium flux FluoZin-2 fluorescence; actives 2.2% (n = 190,000); AID 1456; B-score of Tl+ flux slope (higher = more flux/activation; lower = inhibition) at 10 µM;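 active means thallium flux slope and its plate-corrected score both differing from the plate sample mean at a set confidence after two filtering rounds, in either direction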;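 further: slope of fluorescence scaled to starting intensity during 10 to 20 s after thallium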
KCC2 sec1: confirmation of human KCC2 transport modulators; shares compounds with Cl transport mod; actives 15% (n = 3,700); HEK293-KCC2, thallium flux, FluoZin2 fluorescence; hits give high values; normalised thallium flux (F/F0 slope) at 10 µM;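 active means thallium flux slope above the same plate's solvent-only control mean plus 3 SD; inconclusive means the two replicate wells disagree; inactive means no significant difference from solvent-only control wells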
KCC2 bumet counter: thallium flux despite bumetanide block in KCC2 cells, secondary assay 3. shares compounds with Cl transport mod. HEK293-KCC2 + bumetanide/ouabain, thallium flux FluoZin2; hits give high values. normalized thallium flux at 10 µM. actives 49% (n = 3,700). AID 1714;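 active means thallium entry rate above the same plate's blocked-transporter control wells by more than 3 SD; inconclusive means the two repeat wells disagree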;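 further: raw slope of fluorescence over initial fluorescence between 10 and 20 s after thallium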
KCC2 sec2: confirmation of human KCC2 transport modulators. normalized thallium flux at 10 µM. HEK293-KCC2, thallium flux FluoZin2 fluorescence; actives lie on both sides; F/F0 rise rate, 10–20 s post-thallium. actives 23% (n = 3,700). shares compounds with Cl transport mod;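 active means thallium flux slope more than 3 SD above or below the plate's solvent-only control mean, mostly below; inconclusive means the two repeat wells disagreed; inactive means no significant shift from solvent-only controls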;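 further: raw slope with 0.1% DMSO as baseline and bumetanide as block control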
HEK counter1: counter-screen for KCC2 modulators: effect in parental HEK293 cells. thallium flux rate (normalised fluorescence) at 10 µM. actives 46% (n = 3,700). thallium flux FluoZin2, ouabain; baseline-ratio fluorescence slope, 10–20 s after thallium. shares compounds with Cl transport mod;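 active means thallium flux rate significantly above the same plate's solvent-only control wells, beyond their mean plus 3 SD; inconclusive means the two replicate wells gave conflicting results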
KCC2 ouabain: confirmation of human KCC2 modulators with ouabain. shares compounds with Cl transport mod. HEK293-KCC2, thallium flux FluoZin2 fluorescence; bidirectional: low = inhibitor, high = activator. raw Tl+ flux slope (below DMSO = inhibition, above = activation) at 10 µM. actives 48% (n = 3,700);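 active means thallium flux slope beyond 3 SD from same-plate DMSO control mean in most replicates, usually higher, sometimes lower; inconclusive means repeat tests gave conflicting results; inactive means no significant difference from controls in most replicates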;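 further: slope of initial-normalized fluorescence between seconds 10 and 20 after thallium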
HEK counter2: parental HEK flux effect, counter-screen 2 | HEK293 parental, thallium flux FluoZin-2 fluorescence slope | AID 1718 | thallium flux slope at 10 µM | shares compounds with Cl transport mod | actives 33% (n = 3,700);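 active means thallium flux slope above the same plate's solvent-control mean plus 3 SD in both duplicate wells; inconclusive means duplicate wells that disagreed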;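 further: run without ouabain in cells lacking the KCC2 cotransporter; slope of fluorescence scaled to its starting value between 10 and 20 s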
* hit, by the source's call; ? = inconclusive; nt = not tested or not shown.

SMILES	S1P3 antagonist	EP2 antag	EP2 mod	Cl transport mod	KCC2 sec1	KCC2 bumet counter	KCC2 sec2	HEK counter1	KCC2 ouabain	HEK counter2
C/C(=N\NC(=O)c1ccc(-c2ccccc2)cc1)C1C(=O)c2ccccc2C1=O	2.1	8.4	-74.5	0.93	nt	nt	nt	nt	nt	nt
Cc1ccc2cc(CN(C(=O)c3cccs3)C3CCCCC3)c(=O)[nH]c2c1	nt	8.3	-36.1	nt	nt	nt	nt	nt	nt	nt
COC(=O)c1[nH]c2ccc(C)cc2c1NS(=O)(=O)c1ccc(F)c(C)c1	24.4	nt	63.3*	-2.93*	0.0113	?	0.0275	0.00789	0.0291	0.0102
CC/C(=N/NC(=O)c1ccc(Br)o1)c1ccc(Cl)cc1	-3.1	11.1	45.2	1.72	nt	nt	nt	nt	nt	nt
Cc1nc(CNS(=O)(=O)c2cccc(F)c2)cs1	-7.6	-1.0	nt	0.608	nt	nt	nt	nt	nt	nt
O=C(Nc1ccc2oc(-c3ccccc3)nc2c1)c1ccc2c(c1)OCCO2	8.8	6.7	-37.9	-2.99*	0.0079	0.00677	0.0295	0.00705	0.0348*	?
CCOc1cc(/C=C(\CC(=O)O)c2nc3ccccc3s2)ccc1OC	-2.6	5.7	7.2	1.41	nt	nt	nt	nt	nt	nt
Fc1ccc(-n2c(-c3ccc4ccccc4n3)n[nH]c2=S)cc1	9.5	6.5	20.8	6.63*	?	0.0224*	0.0324	0.0178*	0.0272*	0.0183*
CCOc1ccc(CNc2n[nH]c3nc(C)cc(C)c23)cc1	nt	5.6	-99.5	nt	nt	nt	nt	nt	nt	nt
CCOC(=O)CC(=O)CSc1nc2c(C)c(C)ccc2cc1CC	nt	8.7	52.3	nt	nt	nt	nt	nt	nt	nt
O=c1/c(=C/c2ccc(O)c([N+](=O)[O-])c2)sc2nc3ccccc3n12	-13.1	13.3	-70.0	-3.7*	0.0058	0.00495	0.0312	0.00782	0.0174	0.0104
CCOC(=O)c1[nH]c2ccc(Br)cc2c1NC(=O)CCN1CCC(C(=O)OCC)CC1	nt	18.1	-14.6	-0.00541	0.00909	0.00638	?	0.00785	0.0178	0.0106
CCc1nnc(NC(=O)CSc2nnc(Cc3ccccc3)o2)s1	33.5	5.0	18.3	nt	0.00724	0.00701	0.0268	0.00632	?	0.00977
COc1ccccc1NCc1cc2c(C)nn(-c3ccc(F)cc3)c2[nH]c1=O	nt	22.2	-15.4	nt	nt	nt	nt	nt	nt	nt
O=C(NNC(=O)c1oc2ccccc2c1-n1cccc1)c1ccco1	-8.3	3.0	3.8	nt	0.00741	0.0238*	0.0398*	0.0188*	0.0299*	0.0188*
Fc1ccc(-n2ncc3c(SCc4cccnc4)ncnc32)cc1	-8.6	8.8	-7.7	21.3*	0.0188	0.0256*	?	0.0292*	0.0308*	0.0232*
COc1cc(SC)ccc1C(=O)Nc1ccc(S(=O)(=O)NCC2CCCO2)cc1 (configuration not stated)	nt	12.3	-66.2	nt	nt	nt	nt	nt	nt	nt
COc1cccc(NC(=O)CSc2nc(C3CC3)nc3sc(C)c(C)c23)c1	nt	9.8	36.0	nt	nt	nt	nt	nt	nt	nt
O=C(CSc1ncnc2sc3c(c12)CCCC3)Nc1cccc(Cl)c1Cl	nt	18.1	12.4	nt	nt	nt	nt	nt	nt	nt
COc1ccc(C(=O)CC(=O)c2ccccc2O)cc1OC	0.4	2.8	-47.2	7.13*	0.00754	0.0111*	0.0373	0.0126*	0.0234	0.0107
N#CC(C#N)=C1C=CC=CN1/C(=C\c1ccco1)C(=O)c1ccccc1	-7.0	16.0	-86.7	-1.84	nt	nt	nt	nt	nt	nt
COc1ccc(Oc2c(Cl)cnn(-c3ccc(F)cc3)c2=O)cc1	nt	8.8	5.0	-3.08*	0.00843	?	0.0319	0.00624	0.0168*	0.00917
CN(C(=S)NC(=O)c1ccc(Br)o1)c1ccccc1	-6.0	11.2	11.2	7.71*	0.00648	0.0204*	0.0398*	0.0201*	0.0306*	0.0228*
Cc1ccc(C(=O)Nc2ccc(N3CCN(C(=O)C(C)C)CC3)c(Cl)c2)c(C)c1	nt	5.3	-3.6	nt	nt	nt	nt	nt	nt	nt
CCN1CCCC1CN(Cc1cc2cc3c(cc2[nH]c1=O)OCCO3)C(=O)Nc1ccccc1F (configuration not stated)	nt	14.2	-47.1	nt	nt	nt	nt	nt	nt	nt
SMILES	S1P3 antagonist	EP2 antag	EP2 mod	Cl transport mod	KCC2 sec1	KCC2 bumet counter	KCC2 sec2	HEK counter1	KCC2 ouabain	HEK counter2
Cc1nc2scc(-c3ccc(Cl)cc3)c2c(=O)o1	nt	7.1	14.4	nt	0.0094	0.00672	0.0326	0.004	0.0194	0.0111
C=CCNC(=S)Nc1sc2c(c1C(=O)OCC)CCN(C(=O)OCC)C2	nt	18.2	37.1	5.66	nt	nt	nt	nt	nt	nt
CN(c1ccccc1)c1ccc(/C=C(\CCC(=O)O)c2nc3ccccc3s2)cc1[N+](=O)[O-]	-9.9	6.0	-27.9	-6.94*	0.00526	0.00465	0.0212*	0.00693	0.0117*	0.00978
COCCn1c(SCC(=O)Nc2nc(C)cs2)nnc1-c1ccncc1	nt	12.3	-10.4	nt	nt	nt	nt	nt	nt	nt
Cc1cc(C(=O)NCCOc2ccccc2Cl)co1	nt	3.7	-20.9	nt	nt	nt	nt	nt	nt	nt
O=C(NCCCCc1ccccc1)C1CC(c2ccccc2[N+](=O)[O-])=NO1 (configuration not stated)	nt	19.6	-19.1	-6.39*	0.00598	0.00456	0.0212*	0.00743	0.0128*	0.00917
CNC(=S)N/N=C(\C)c1ccc(Cl)c(Cl)c1	-13.8	6.9	-20.4	6.63*	0.00536	0.0324*	0.0376	0.0181*	0.0317*	0.0185*
COc1ccc(C(=O)NC(=S)NNC(=O)c2cnccn2)cc1	-9.8	2.3	12.9	0.981	nt	nt	nt	nt	nt	nt
COc1ccc(NC(=S)/N=C(\N)Nc2nc(C)c3ccccc3n2)cc1	8.9	2.5	-51.1	-3.55*	0.00702	0.00487	0.0256*	0.00708	0.0166*	0.00976
O=C(COC(=O)c1ccccc1O)Nc1cccnc1Cl	-9.1	6.2	-13.2	1.95	nt	nt	nt	nt	nt	nt
Cn1c(SCC(N)=O)nc2sc3c(c2c1=O)CCCC3	nt	7.7	-61.4	nt	nt	nt	nt	nt	nt	nt
CN(C)S(=O)(=O)c1cccc2nsnc12	-5.0	nt	9.7	nt	nt	nt	nt	nt	nt	nt
C=C(C)Cn1c(N2CCC(Cc3ccccc3)CC2)nc2c1c(=O)[nH]c(=O)n2C	nt	14.8	26.3	-3.58*	0.00643	0.00585*	0.0237*	0.00667	0.0164*	0.00952
COc1ccc2[nH]c(=O)c(C(c3nnnn3CC3CCCO3)N3CCc4ccccc4C3)cc2c1 (configuration not stated)	16.6	6.3	nt	-5.12*	0.00956	0.00698	0.029	0.00706	0.0296	0.0099
COc1ccc(Cn2c(/C=C/c3ccccc3)nc3ccccc32)cc1	nt	-1.7	42.6	-0.00722	nt	nt	nt	nt	nt	nt
Cc1cc(-c2cc(N)c(=O)n(CC(=O)Nc3ccc4c(c3)CCC4)n2)c(C)o1	nt	10.5	-81.2	nt	nt	nt	nt	nt	nt	nt
CCOC(=O)c1c(NC(=S)NCc2ccccc2)sc2c1CCN(C(=O)OCC)C2	-7.5	14.6	21.1	4.74*	?	0.0251*	0.032	0.0137*	0.0236	0.0116*
O=C1NC(=S)N(c2cccc(Cl)c2)C12CCCCC2	-10.1	6.6	34.5	4.64*	0.00712	0.0106*	0.0294	0.0134*	0.0204	0.0121*
